Screening data as filed in PubChem BioAssay.
Compounds with a hit are over-represented: about 2.9% of the library has one in this group of screens.
PP1 inh: PP1-alpha phosphatase inhibitors, primary screen, counter-screen for PP5 inhibitor project, biochemical, fluorescence, OMFP substrate, single point; Serine/threonine-protein phosphatase PP1-alpha catalytic subunit (Homo sapiens), P62136; purified PP1alpha; hit rate 0.9% among 320,000; inhibition, % at 6.7 µM; AID 2235, 2010;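 active means inhibition above the mean inhibition of all tested compounds plus 3 SD, computed separately for each screening campaign, cut at about 15% in these data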
Beta2AR agonist: beta2AR agonists driving receptor internalization, primary screen, cell-based, FAP fluorogen, flow cytometry; Beta-2 adrenergic receptor (Homo sapiens), P07550; Am2.2-beta2AR cells; response, % (no concentration beside the values); hit rate 0.43% among 340,000; AID 504454, 2011;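 active means response above a set limit, near 3 SD of response in nonfluorescent compounds, cut at about 42% in these data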
Target sequence (P07550 whole entry, looked up): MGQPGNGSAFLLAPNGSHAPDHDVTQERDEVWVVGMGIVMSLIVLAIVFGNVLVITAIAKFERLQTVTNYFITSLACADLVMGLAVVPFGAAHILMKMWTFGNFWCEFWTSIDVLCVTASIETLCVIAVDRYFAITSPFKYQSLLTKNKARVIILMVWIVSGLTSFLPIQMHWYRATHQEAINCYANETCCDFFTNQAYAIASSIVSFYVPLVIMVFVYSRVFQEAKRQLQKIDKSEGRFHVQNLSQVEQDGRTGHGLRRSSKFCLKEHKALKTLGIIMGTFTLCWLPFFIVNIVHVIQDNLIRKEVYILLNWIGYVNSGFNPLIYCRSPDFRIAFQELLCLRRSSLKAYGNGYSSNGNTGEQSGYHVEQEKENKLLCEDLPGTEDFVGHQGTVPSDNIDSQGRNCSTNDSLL
Exocytosis inh: LAMP-1 surface exposure blockers, TALL-104 cells – cell-based, flow cytometry, MLPCN library, primary screen | TALL-104 LAMP-1 surface exposure; cells stimulated with thapsigargin and PMA | hit rate 0.66% among 360,000 | inhibition, % at 10 µM;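 active means inhibition above about 55%, limit read from the data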
GRK2 aptamer HTS: compounds blocking aptamer binding on GRK2 – biochemical, human GRK2, bead flow cytometry, HTS, primary screen; inhibition of aptamer binding, % at 10 µM; FAM-aptamer displacement from GRK2; AID 488847, 2010; hit rate 0.59% among 330,000;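 active means inhibition of aptamer binding above 40%, roughly 3 SD of noise, on plates passing a quality check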;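 further: median bead fluorescence of bound FAM aptamer so fluorescent compounds give negative values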
NadD block: inhibitors of S. aureus NadD, primary screen, biochemical, colorimetric, uHTS; inhibition, % at 20 µM; hit rate 0.78% among 360,000; purified NadD enzyme, colorimetric absorbance read-out; Nicotinate-nucleotide adenylyltransferase NadD (Staphylococcus aureus N315); in the data active means inhibition above about 26%
PP1 confirm: PP1 phosphatase inhibitors, confirmation, biochemical, fluorescence, OMFP substrate, triplicate; shares compounds with PP1 inh; purified PP1alpha; inhibition, % at 6.7 µM; hit rate 52% among 1,900;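 active means mean PP1 inhibition above a set limit taken from the earlier primary screen, cut at about 15% in these data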
PP5 counter: PP5 phosphatase inhibition by PP1 hits, confirmation, counter-screen for PP1 inhibitor project, biochemical, fluorescence, triplicate; shares compounds with PP1 inh; purified PP5c, OMFP fluorescence; inhibition, % at 6.7 µM; hit rate 4% among 1,900; AID 2360, 2010;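 active means mean PP5 inhibition over triplicate wells above about 9.5% taken from the earlier PP1 screen, limit read from the data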
GRK2 inh confirm: GRK2 aptamer-displacing inhibitors, retest, confirmation, biochemical, cherry pick 1, bead flow cytometry; shares compounds with GRK2 aptamer HTS; hit rate 4% among 2,000; aptamer displacement, % at 10 µM; AID 504451, 2011; bead-bound GRK2, FAM-aptamer displacement;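 active means aptamer displacement above 40%, near three times the noise of non-fluorescent compounds, on plates passing quality checks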;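 further: negative values mostly reflect intrinsic compound fluorescence rather than true enhancement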
Aptamer quench 1: quenches fluorescent RNA aptamer, GRK2 hit artifact; shares compounds with GRK2 aptamer HTS; Fluorescent RNA aptamer beads, quenching, flow cytometry; stronger effect = higher value; fluorescence change (kMESF span), kMESF (no concentration beside the values); 110 tested, under 10 active; AID 504521;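 active means compounds whose bead fluorescence drops by more than 37 kMESF across the dose range, marking them as dye quenchers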
FAM quench CP1: quenches fluorescent RNA aptamer, GRK2 hit artifact; shares compounds with GRK2 aptamer HTS; Carboxyfluorescein RNA aptamer on beads, flow cytometry quenching; stronger effect = lower value; fluorescence response (% of DMSO), % at 10 µM; 2,000 tested, under 10 active;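 active means compounds that quench the bead-bound fluorescent RNA probe, cutting fluorescence to under half of the solvent control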;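 further: counterscreen run without GRK2 so only probe quenching by compound is measured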
GRK2 confirm 2: GRK2 aptamer-displacing inhibitors, hit retest, confirmation, biochemical, cherry pick 2, bead flow cytometry. inhibition of aptamer binding, % at 10 µM. 360 tested, under 10 active. AID 504782, 2011. shares compounds with GRK2 aptamer HTS. bead-bound GRK2, FAM-aptamer displacement;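 active means inhibition of aptamer binding above 40%, about triple the noise seen with nonglowing compounds, on plates passing quality control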;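 further: negative values mostly come from compounds that fluoresce themselves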
FAM quench SP: aptamer fluorescence quenching in GRK2 counter-screen; shares compounds with GRK2 aptamer HTS; carboxyfluorescein RNA aptamer beads, flow cytometry quenching; stronger effect = lower value; fluorescence response vs DMSO, % at 10 µM; 360 tested, under 10 active; AID 588494;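 active means response vs DMSO under 50%, meaning signal dropped by over half, treated as fluorescence quencher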;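 further: labelled aptamer on streptavidin beads without GRK2 as a quench counter-screen; 100% = bead fluorescence of DMSO wells and lower means quenching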
NadD inh conf: inhibitors of S. aureus NadD, confirmation, biochemical, colorimetric, single concentration | shares compounds with NadD block | purified S. aureus NadD, colorimetric enzyme assay | inhibition, % at 20 µM | hit rate 13% among 2,000 | AID 624309, 2012; in the data active means inhibition mostly above about 42%, no sharp cut-off; inactive means mostly below about 42%
Exocytosis CP01: inhibitors of lytic granule exocytosis, confirmation, TALL-104 cells, flow cytometry, Cherry Pick01 | shares compounds with Exocytosis inh | LAMP-1 externalization; stimulated with PMA plus thapsigargin | inhibition, % at 10 µM | hit rate 11% among 1,500; in the data active means inhibition above about 60%;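 further: 0% = stimulated vehicle wells and 100% = unstimulated wells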
* hit, by the source's call; / = not tested or not shown.

SMILES	PP1 inh	Beta2AR agonist	Exocytosis inh	GRK2 aptamer HTS	NadD block	GRK2 inh confirm	FAM quench CP1	others
O=C(C=Cc1ccccn1)c1ccccc1	/	21	12	/	-1	/	/
Cc1cnc(C(=O)OC(C(=O)c2c[nH]c3ccccc23)c2ccccc2)cn1 (configuration not stated)	-2	-5	3	4	0	/	/
CCOC(=O)c1cc2c(ccn2C)n1Cc1ccccc1Cl	0	2	14	0	-3	/	/
CCN(CC)CCOC(=O)c1ccc(N/C=C(/C#N)c2nc(-c3ccc(OC)cc3)cs2)cc1	60*	31	64*	0	32*	/	/	PP1 confirm=6;PP5 counter=-1;NadD inh conf=-8;Exocytosis CP01=66*
COc1ccc(OC)c(NC(=O)CSc2nc3c(c(=O)n(C)c(=O)n3C)n2C)c1	-1	7	-1	74*	6	-3	93
COC(=O)c1ccc(C(C(=O)NC2CCCCC2)N(C(=O)Cc2cccs2)C2CC2)cc1 (configuration not stated)	0	-6	-1	86*	9	18	98
N#Cc1nc(-c2ccc(OCc3ccccc3)cc2)oc1NCCCn1ccnc1	21*	-6	81*	0	29	/	/	PP1 confirm=9;PP5 counter=1;Exocytosis CP01=33
O=C(/C=C/c1ccco1)NC(=S)Nc1cccc(-c2nc3ccccc3s2)c1	24*	5	-1	0	62*	/	/	PP1 confirm=10;PP5 counter=1;NadD inh conf=13
O=c1cc(-c2ccccc2)oc2cc(O)c(O)c(O)c12	/	-13	7	1	-4	/	/
O=C1c2cccc3cccc(c23)C(=O)N1CC1CCN(CC(O)COc2ccc3ccccc3c2)CC1 (configuration not stated)	34*	82*	58*	0	25	/	/	PP1 confirm=0;PP5 counter=1;Exocytosis CP01=40
O=C(/C=C/c1ccncc1)c1ccc2c(c1)OCCO2	3	-1	3	0	-5	/	/
COc1ccc(Cc2nnc(SCC(=O)Nc3ccccc3C)n(N)c2=O)cc1	-4	5	7	100*	-1	-4	96
CCCCOc1ccc(/C=C/C2=CC(C)(C)NC(=S)N2)cc1OCC	3	-8	2	4	0	/	/
COc1ccc(NC(=O)CS(=O)CC(=O)Nc2ccc(-n3cnnn3)c(C)c2)cc1 (configuration not stated)	0	-1	-6	2	0	/	/
COc1ccc2nc3cc(Cl)ccc3c(Nc3cc(C(C)C)c(O)cc3C)c2c1	29*	35	62*	0	15	/	/	PP1 confirm=8;PP5 counter=-1;Exocytosis CP01=54
CCN(Cc1ccccc1)S(=O)(=O)c1ccc(C(=O)N(CCCN(C)C)c2nc3c(C)c(C)ccc3s2)cc1	19*	34	60*	0	0	/	/	PP1 confirm=-3;PP5 counter=3;Exocytosis CP01=33
O=C1NC(=O)/C(=C\c2ccc(Br)o2)S1	3	5	4	90*	-2	6	94
CCCCCC(=O)N1CC2(CC(c3cccc(NC(=O)COc4ccc(Cl)cc4)c3)=NO2)C[C@@H]1C(N)=O (some centres not stated)	6	0	-2	4	7	/	/	GRK2 confirm 2=-21;FAM quench SP=101
O=c1c(O)cccc2cc(O)c(O)c(O)c12	21*	5	1	100*	17	30	91	PP1 confirm=14;PP5 counter=-3
Nc1nn(-c2ccccc2)c2ccc([N+](=O)[O-])cc12	-2	-4	-6	75*	-4	2	85
Nc1c(C(=O)Nc2nc3ccccc3s2)sc2nc(-c3cccs3)ccc12	31*	-25	30	0	34*	/	/	PP1 confirm=32*;PP5 counter=-1;NadD inh conf=23
CCC(=O)N1CCN(c2ccc(NC(=O)COc3ccccc3[N+](=O)[O-])cc2)CC1	-2	6	-2	10	3	/	/
Cc1ccc(NC(=O)CNC(=O)C2CCCCC2)nc1	-4	4	-6	63*	-1	-1	105
CCc1sc(C(=O)Nc2nccs2)cc1C	4	-1	2	30	-6	0	97
CCOC(=O)Cn1c(=O)n(Cc2ccco2)c(=O)c2ccc(C(=O)NC3CCCC3)cc21	-1	-1	5	86*	3	-2	103
SMILES	PP1 inh	Beta2AR agonist	Exocytosis inh	GRK2 aptamer HTS	NadD block	GRK2 inh confirm	FAM quench CP1	others
Cc1ccc2nc(-c3ccccn3)c(Nc3ccccc3C)n2c1	30*	9	-2	84*	8	0	99	PP1 confirm=42*;PP5 counter=5
COc1ccc(C2=NO[C@@H]3C(=O)N(c4cccc(C)c4C)C(=O)[C@H]23)cc1OC	-3	1	0	0	-4	/	/	GRK2 confirm 2=10;FAM quench SP=100
COc1cc(C(O)c2nc(-c3cccc(C#N)c3)cs2)ccc1F (configuration not stated)	/	/	-10	/	-2	/	/
Cc1cc(C)cc(NC(=O)c2cccc(NC(=O)c3ccco3)c2)c1	-2	-1	-6	0	-9	-1	90
Cc1ccc(C(=O)Nc2cccc(C(=O)NCc3ccco3)c2)cc1	2	-6	-1	0	-3	34	103	Aptamer quench 1=6.2
Cc1ccccc1Cn1ccc(NC(=O)CCSc2nc(-c3ccco3)cc(C(F)(F)F)n2)n1	8	-4	1	1	0	/	/
